Source: PubChem BioAssay (National Center for Advancing Translational Sciences (NCATS))
NPC1 prom act: activators of NPC1 promoter; Huh7 NPC1 promoter luciferase reporter, 24 h; Potency, µM (highest dose often 9.22 µM), usual class: activators; actives 2.4% (n = 320,000); further: nearly all actives have a fitted effect of over 60% in size
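Compounds in DMSO were transferred onto Huh7 NPC1-luciferase reporter cells pre-incubated 2 h; after 24 h at 37 °C, Amplite reagent was dispensed and luminescence recorded 10 min later.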
FLuc modulator: firefly luciferase modulation, counter-screen for miR-21 project; P08659; purified FLuc, Km substrates, luminescence inhibition; Potency, µM (top dose mostly 57.5 µM), most hits filed as inhibitors; actives 6.9% (n = 360,000); AID 588342; further: nearly all actives have a fitted effect of over 55% in size
Target sequence (P08659 whole entry, looked up): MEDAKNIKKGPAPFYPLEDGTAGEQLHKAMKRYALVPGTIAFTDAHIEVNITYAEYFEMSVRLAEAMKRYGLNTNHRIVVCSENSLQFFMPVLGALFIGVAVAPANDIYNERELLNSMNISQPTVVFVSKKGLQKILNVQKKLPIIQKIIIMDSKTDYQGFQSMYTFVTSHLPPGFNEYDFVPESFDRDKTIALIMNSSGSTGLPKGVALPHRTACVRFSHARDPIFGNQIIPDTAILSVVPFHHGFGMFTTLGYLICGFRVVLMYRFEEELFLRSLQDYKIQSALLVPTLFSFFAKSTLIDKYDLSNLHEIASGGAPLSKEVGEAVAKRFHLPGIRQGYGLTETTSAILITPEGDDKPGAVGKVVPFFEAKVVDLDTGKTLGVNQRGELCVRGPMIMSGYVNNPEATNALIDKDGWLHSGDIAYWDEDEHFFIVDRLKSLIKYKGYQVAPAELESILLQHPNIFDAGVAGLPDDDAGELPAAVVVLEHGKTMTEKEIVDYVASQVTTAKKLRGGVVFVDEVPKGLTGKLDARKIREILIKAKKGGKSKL
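Biochemical qHTS of compounds, final roughly 60 µM downward over six points, against 10 nM purified firefly luciferase using Km concentrations of substrates (10 uM D-luciferin, 10 uM ATP) in Tris acetate pH 7.5 buffer; luminescence output.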
Rab9 promoter act: activates the Rab9 promoter. Huh7 Rab9 promoter-luciferase reporter, luminescence, 24 h. actives 2.8% (n = 320,000). Potency, µM (titrated, usually from 9.22 µM), most hits filed as activators. AID 485297; further: nearly all actives have a fitted effect of over 60% in size
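Using Huh7 cells stably transfected with Rab9 promoter–luciferase, compounds were incubated 24 h at 37 °C, 5% CO2; luciferase luminescence was read 10 min after reagent addition.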
SMN2 splice up: increases expression of the SMN2 splice variant. Potency, µM (top dose mostly 46.1 µM), most hits filed as activators. HEK293 SMN2-luciferase splicing reporter, luminescence, 30-36 h. actives 2.8% (n = 210,000); further: nearly all actives have a fitted effect of over 55% in size
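qHTS luciferase splicing reporter: luminescence rises when SMN2 exon 7 is included in transfected HEK293 cells. Compound exposure lasted 30-36 h at 37C, with 4.5 mM final sodium butyrate as control, followed by a ONE-Glo read.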
ELG1 genotoxic: inducers of genotoxicity in HEK293T ELG1-luciferase cells. Potency, µM (titrated, usually from 46 µM), hits mostly activators. actives 1.3% (n = 330,000). HEK293T ELG1-luciferase reporter, luminescence, 16 h; further: nearly all actives have a fitted effect of over 60% in size
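ELG1-luciferase HEK293T cells, 2,000/well; compound pinned in; 16 hr, 37 °C, 5% CO2; ONE-Glo, 30 min RT; luminescence on CCD imager.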
uPA generation: blocks generation of uPA at the cell surface | cell surface uPA generation assay, qHTS | Potency, µM (highest dose often 38.3 µM), most hits filed as inhibitors | actives 0.31% (n = 330,000); active means well fitted inhibition curve with a large enough effect; inconclusive means small, poorly fitted or top-dose-only effect; inactive means no such curve, though single readings can be large or run the other way; tested in mouse RAW 264.7 cells; further: nearly all actives have a fitted effect of over 55% in size
A number is an active result; n = inactive; u = inconclusive; x = no result shown; [ ] = another dose, or the depositor's remark. Sampled rows, rich in hits. Any-hit rate of the full collection: about 7.3%. Unless noted, the call rests on the fitted dose curve; in most records, active means well fitted curve in the direction sought with a large enough effect; inconclusive means small, poorly fitted or top-dose-only effect, or another doubt; inactive means no such curve, though single readings can be large; an effect the other way counts as inactive or inconclusive.

SMILES | NPC1 prom act | FLuc modulator | Rab9 promoter act | SMN2 splice up | ELG1 genotoxic | uPA generation
O=C(NC1CCCCC1)c1ccc(-c2cccc([N+](=O)[O-])c2)o1 | 0.32µM | 2.7µM | 0.4µM | x | 2.1µM | n
Cc1nnc(SCC(=O)Nc2sccc2C(N)=O)s1 | n | n | n | x | n | n
O=C(COc1ccc(Cl)cc1Cl)NC(=O)N1CCCCC1 | n | 3.4µM | u | 2.2µM | 2.9µM | n
O=C1CCCC(O)=C1N=Nc1ccc(C(=O)O)cc1 | n | n | n | x | n | n
Cn1c(=N)n(CC(=O)c2cccs2)c2ccccc21 | n | 10.7µM | n | u | u | n
O=C(Nc1ccc(F)cc1)NC1CCCCC1 | u | u | u | n | u | n
NC(=O)C1(N2CCCCC2)CCN(C(=O)Nc2ccc(Cl)c(Cl)c2)CC1 | x | n | x | n | x | x
Cc1ccc(-n2c(SCC(=O)Nc3ccc4c(c3)OCCO4)nc3c([nH]c4ccccc43)c2=O)cc1 | x | n | x | x | x | x
N#Cc1c(-n2ncnc2-c2cccc(Br)c2)sc2c1CCCCC2 | x | 3.4µM | x | n | x | x
COC(=O)c1ccc(NC(=O)C2CCN(c3ncnc4c3nc3n4CCCCC3)CC2)cc1 | x | n | x | x | x | x
COc1cc(CNC(=O)c2cnc(SC)nc2-c2ccccc2)cc(OC)c1OC | x | n | x | x | x | x
O=C(Cc1ccc(Cl)c(Cl)c1)OCC(=O)c1ccc[nH]1 | n | n | n | n | n | n
Cc1ccc2scc(N3CCCCC3)c(=O)c2c1 | x | 0.849µM | x | x | x | x
CCc1nnc(NC(=O)CSc2ccc(-c3nc4ccccc4[nH]3)cn2)s1 | u | u | 2.51µM | u | u | n
Cc1cccc(-n2cc(-c3ccccc3)nc2SCC(=O)Nc2ccccc2Cl)c1 | x | n | x | x | x | x
O=C(Nc1ccccc1Cl)c1ccc(Cl)cc1Cl | n | 13.5µM | n | n | n | n
Cc1ccc(/C(N)=N/OC(=O)c2ccco2)cc1 | 3.98µM | 2.39µM | 2.51µM | 11.2µM | u | n
N#Cc1c(C(F)(F)F)cc(=O)n2c1[nH]c1ccccc12 | n | 27µM | n | x | n | n
Cc1cc(N/N=C/c2ccccc2Br)nc2ccccc12 | n | 12µM | n | n | n | n
COc1cc(/C=N/NC(=O)c2ccncc2)ccc1OC(=O)c1ccccc1Cl | n | u | n | n | n | n
Cc1ccc(/C=N/Nc2cc(C)nc(N3CCOCC3)n2)cc1 | n | 2.7µM | n | x | n | n
C/C(N)=C(/C#N)C(=O)CSc1nnc(-c2ccc3c(c2)OCO3)o1 | 0.28µM | 0.27µM | 0.1µM | 1.1µM | 0.58µM | n
CCn1c(SCC(=O)N2CCC(C)CC2)nnc1-c1ccccc1O | x | n | x | x | x | x
CCCC(=O)c1ccc(N2CCCCC2)c(F)c1 | u | 13µM | u | n | u | u
COc1cc(N2CCCC2)c(OC)cc1/C=C(/C#N)c1ccc(Br)cc1 | n | n | n | n | n | n
SMILES | NPC1 prom act | FLuc modulator | Rab9 promoter act | SMN2 splice up | ELG1 genotoxic | uPA generation
CCc1ccc(C2Sc3ccccc3NC3=C2C(=O)c2ccccc23)cc1 (stereo not given) | x | 11µM | x | n | x | x
O=C(COc1ccccc1)Nc1ccccc1OCc1cc(=O)n2ccccc2n1 | x | n | x | x | x | x
c1ccc(N2CCN(c3cnc4ccccc4n3)CC2)cc1 | 1.6µM | 3.4µM | 1.1µM | 3.5µM | n | n
O=C(c1ccc(Br)c(S(=O)(=O)N2CCOCC2)c1)N1CCN(C/C=C/c2ccccc2)CC1 | x | x | x | x | x | n
CC1=NN(CCC#N)C(=O)/C1=C/c1ccc(N(C)C)cc1 | n | 19µM | n | n | n | n
O=C1/C(=C/C=C/c2ccco2)SC(=S)N1NS(=O)(=O)c1ccccc1 | n | u | n | x | n | n
O=C(NCc1ccc2c(c1)CCN2C(=O)c1ccncc1)c1cccc(Cl)c1 | x | n | x | x | x | x
CN(C)/C=N/c1ncc(C(=O)c2ccccc2)s1 | 2.8µM | 15µM | 3.2µM | 14µM | 9.2µM | n
CCCN(CCC)C(=O)Cn1c(=O)n(-c2ccc(C)c(C)c2)c(=O)c2c3c(sc21)CCCCC3 | x | n | x | n | x | x
